Results from PubChem BioAssay AID2279 (Southern Research Specialized Biocontainment Screening …, 2010).
Entries with a potency or affinity are not part of this list.

Experiment: HIV-1 Env-mediated cell fusion inhibitors, dose response, CCR5-tropic Env (AID 2279)
Conditions: CCR5-tropic HIV-1 Env, reporter read-out; series mostly up to 50 µM; inhibition: at the top concentration; call rule not given here

inhibition, inactive:
N#Cc1c(SCC(=O)Nc2nc3ccc(Br)cc3s2)sc2c(O)cc(=O)[nH]c12 -35.2%
COc1cc(/C=C2\C(=N)N3N=C(S(C)(=O)=O)SC3=NC2=O)cc(OC)c1OCCOc1cccc(C)c1 7.88%
Cc1ccccc1N/N=C/c1sc(=O)n(Cc2cccc(C(=O)O)c2)c1Cl 37.8%
Cc1ccc(-c2nn(-c3ccccc3)cc2/C=C2\SC(=S)N(CC(=O)O)C2=O)cc1 -2.87% [at 25 µM]
COc1ccc(NC(=O)c2c[nH]n3c(=O)cc(C4CCN(C(=O)OC(C)(C)C)CC4)nc23)cc1Cl -8.31%
O=C(O)CSc1ncnc2c1sc1nc(-c3ccccc3)c3c(c12)CCC3 11.8%
O=C(O)CN1C(=O)/C(=C\c2cc(Br)ccc2OCc2ccc(F)cc2)SC1=S 0.28%
COc1cc(/C=C2\C(=N)N3N=C(S(C)(=O)=O)SC3=NC2=O)ccc1OS(=O)(=O)c1ccccc1 9.44%
CCCCCCc1c(C)c2ccc(OCC(=O)N[C@@H](Cc3ccccc3)C(=O)O)cc2oc1=O -3.71%
CC1=NN(c2ccc(C(=O)O)cc2)C(=O)/C1=C\c1ccc(OC(=O)c2cccs2)cc1 9.07%
CCOC(=O)c1sc2nc3c(SCCC(=O)O)cc(C(=O)c4cc(OC)ccc4O)cn3c(=O)c2c1C 26.2%
CC1=C(C#N)C(=O)NC(=O)/C1=C\c1ccc(-c2cc(C)c(C)cc2[N+](=O)[O-])o1 0.21%
O=C(CCN1C(=O)/C(=C\c2ccccc2F)SC1=S)Nc1ccc(C(=O)O)c(O)c1 9.96%
CC1=C(C(=O)OC(C)C)C(c2ccc(Cl)cc2)n2c(s/c(=C\c3ccc(OCC(=O)O)cc3)c2=O)=N1 (stereo not given) 23.1%
NS(=O)(=O)c1cc(C(=O)NC2CCSc3ccccc32)ccc1Cl (stereo not given) -1.13%
O=C(O)c1cc(NN=C2c3ccccc3-c3ccccc32)ccc1Cl -10.1%
COc1cccc(OCCOc2ccc(/C=C3\C(=N)N4N=C(S(C)(=O)=O)SC4=NC3=O)cc2OC)c1 14.9%
CSc1ccc(C(c2c(C(=O)O)[nH]c3ccccc23)c2c(C(=O)O)[nH]c3ccccc23)cc1 -22.7%
COc1cc(/C=C2\C(=N)N3N=C(S(C)(=O)=O)SC3=NC2=O)cc(OC)c1OCCOc1ccc(C)cc1 4.2%
CCOc1cc(/C=C2/C(=N)N3C(=NC2=O)SN=C3S(C)(=O)=O)ccc1OS(=O)(=O)c1ccccc1 10.1%
CC(C)S(=O)(=O)C1=NSC2=NC(=O)/C(=C\c3ccc(OC(=O)c4ccco4)cc3)C(=N)N21 8.59%
CCc1nnc(NS(=O)(=O)c2ccc(NC(=S)NC(=O)/C=C/c3cccs3)cc2)s1 13.6%
O=C(O)COc1ccc(/C=N/NC(=O)c2ccc(-c3csc(Nc4ccc(Cl)cc4)n3)cc2)cc1 7.13%
CCCCCNC(=O)c1ccc2c(=O)[nH]c3c(C(=O)NCC4CCCO4)sc(=S)n3c2c1 (stereo not given) 28.3%
N=C1/C(=C/c2ccc(-c3cccc(C(=O)O)c3)o2)C(=O)N=C2SC=C(c3ccccc3)N12 30.6%
O=C(O)c1[nH]c2ccccc2c1C(c1c(F)cccc1Cl)c1c(C(=O)O)[nH]c2ccccc12 7.54%
O=C(CN1C(=O)/C(=C2\SC(=S)N(CCS(=O)(=O)O)C2=O)c2ccccc21)Nc1cccc(Br)c1 0.67%
CCN1C(=O)/C(=C\c2ccc(-c3ccc([N+](=O)[O-])cc3OC)o2)SC1=Nc1cccc(C(=O)O)c1 11.7%
COc1ccc(N=C2S/C(=C\c3ccc(OCC(=O)O)cc3)C(=O)N2CCc2c[nH]c3ccccc23)cc1 22.9%
COc1cccc(-c2coc3c(C)c4oc(=O)c(CCC(=O)O)c(C)c4cc23)c1 37.9%
COc1cc(/C=C2/C(=N)N3C(=NC2=O)SN=C3S(C)(=O)=O)ccc1OS(=O)(=O)c1ccccc1 25.4%
CCCCCC#CCC#CCC#CCC#CCCCC(=O)O 23.7%
CN1C(=O)/C(=C/c2ccc(C(=O)Nc3ccc(O)cc3C(=O)O)cc2)SC1=S 4.53%
O=C(O)C(c1ccccc1)N1C(=O)/C(=C\c2ccc(O)c(O)c2)SC1=S (stereo not given) -7.75%
Cc1ccc(NC(=O)COc2cccc(/C=C3\SC(=S)N(CCC(=O)O)C3=O)c2)cc1Cl 14.1%
